High-throughput results: PubChem, National Center for Advancing Translational Sciences (NCATS)
Pf growth 96h: inhibits malaria parasite growth, 96 h; AID 504834; Potency, µM (highest dose often 28.7 µM), for the others: top-dose activity change, negative = inhibition, most hits filed as inhibitors; P. falciparum luciferase reporter growth, 96 h; actives 6.9% (n = 320,000); further: potency means the concentration at half of the fitted maximal effect; on the % scale 0 is the no-effect control and ±100 the full control effect
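96 h incubation, 37 C, 5% CO2, of luciferase-reporter P. falciparum-infected RBCs (2% hematocrit, 0.05% parasitemia final) with test compounds; endpoint luminescence.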
Pf growth 48h: P. falciparum growth inhibition at 48 hours (one generation); P. falciparum luciferase growth in erythrocytes, 48 h; Potency, µM (series often up to 28.7 µM), inactives show top-dose activity change, negative = inhibition, actives largely listed as inhibitors; actives 5.9% (n = 310,000); AID 504832; further: potency means the concentration at half of the fitted maximal effect; on the % scale 0 is the no-effect control and ±100 the full control effect
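Growth was read as firefly luciferase luminescence after a 48 h, 37 C, 5% CO2 exposure of compounds to reporter-bearing P. falciparum cultures (0.1% parasitemia, 2% hematocrit final) in Albumax-supplemented RPMI 1640.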
NS1 function inh: blocks influenza NS1 protein function | actives 0.4% (n = 270,000) | Potency, µM (series often up to 46.1 µM), without a hit: top-dose activity, positive = more growth; calls by dose curve; further: potency means the concentration at half of the fitted maximal effect; actives are rising curves; nearly all actives have a fitted effect of over 50% in size
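Read-out: OD600 growth recovery of NS1-expressing budding yeast. Cells grown overnight at 30C in -URA glucose medium, washed, resuspended and diluted 1:100 in 2% galactose assay medium, pH 6.0. Same strain lacking NS1 served as positive control.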
Shiga toxin inh: Shiga toxin inhibition. AID 2315. Vero cells, Shiga toxin protein synthesis inhibition reporter. actives 9.2% (n = 290,000). inhibition, % at 38.7 µM; in the data active means inhibition mostly above about 28%, no sharp cut-off; inactive means mostly below about 43%; further: 0% is about no effect
Cycloheximide cs: counter-screen for Shiga toxin inhibitors: cycloheximide protein synthesis inhibition | actives 12% (n = 300,000) | cell reporter, cycloheximide protein synthesis inhibition counterscreen | max response, %; in the data active means max response mostly above about 13%, no sharp cut-off; inactive means mostly below about 14%; further: read at 38.3 µM for the half of the compounds with a filed dose; 0% is about no effect
* = called active by the depositor; [ ] = dose if it differs, or a comment. Hits are enriched below; roughly 21% of the tested compounds scored in any of these assays. Unless noted, the call rests on the fitted dose curve; in most records, active means well fitted inhibition curve with a large enough effect; inconclusive means small, poorly fitted or top-dose-only effect, or another doubt; inactive means no such curve, though single readings can be large or run the other way.

Results for CC(C)(C)c1ccc(OCc2ccc(C(=O)N/N=C/c3ccc([N+](=O)[O-])cc3)o2)cc1 ?
Pf growth 96h: 59.2%; Pf growth 48h: inconclusive; NS1 function inh: -0.8%; Shiga toxin inh: 58.1*; Cycloheximide cs: 23.7

What do the screens show for `CCOC(=O)/C=C/C(=O)N1CCN(C(=O)/C=C/C(=O)OCC)CC1`?
Pf growth 96h: inconclusive; Pf growth 48h: inconclusive; NS1 function inh: -2.7%; Shiga toxin inh: 17.9; Cycloheximide cs: 5.5

Results for Cc1nnc(SCC(=O)Nc2ccc3c(c2)OCCO3)s1 ?
Pf growth 96h: -52.4%; Pf growth 48h: inconclusive; NS1 function inh: -6.3%; Shiga toxin inh: 29.1; Cycloheximide cs: 1.5

What do the screens show for `O=C(CCC(=O)Nc1ccccc1)NNC(=O)C(c1ccccc1)c1ccccc1`?
Pf growth 96h: 79.7%; Pf growth 48h: 13.0%; NS1 function inh: 11.4%; Shiga toxin inh: -12.4; Cycloheximide cs: -3.1

Results for S=C1COC(c2ccccc2)N1c1ccccc1 (stereo unspecified) ?
Pf growth 96h: inconclusive; Pf growth 48h: inconclusive; NS1 function inh: -6.5%; Shiga toxin inh: -1.5; Cycloheximide cs: 2.2

How did CCn1ncc([N+](=O)[O-])c1C(=O)n1nc(C)cc1C do in these assays?
Pf growth 96h: 35.3%; Pf growth 48h: 34.8%; NS1 function inh: 1.1%; Shiga toxin inh: 111.5*; Cycloheximide cs: 45.4*

Results for Cc1cccnc1Nc1nc(-c2ccc(O)cc2)cs1 ?
Pf growth 48h: 153.6%; NS1 function inh: 4.4%; Shiga toxin inh: 156.6*; Cycloheximide cs: 49.7*

How did O=c1c(-c2ccc(Br)cc2)[n+]([O-])c2ccccc2n1OCc1ccccc1 do in these assays?
Pf growth 96h: 9.5%; Pf growth 48h: 11.7%; NS1 function inh: -2.6%; Shiga toxin inh: 18.7; Cycloheximide cs: -2.9

Results for C[C@@H](C(=O)Nc1ccc2ccccc2c1)[C@H]1C[C@]1(C)[C@H](N)c1ccccc1 ?
Shiga toxin inh: -0.3; Cycloheximide cs: -0.2

What do the screens show for `Cc1ccc(S(=O)(=O)N2CCN(c3ccc([N+](=O)[O-])c(NCCN4CCOCC4)c3)CC2)cc1`?
Pf growth 96h: 0.0%; Pf growth 48h: inconclusive; NS1 function inh: 7.5%; Shiga toxin inh: -5.6; Cycloheximide cs: 0.9

What do the screens show for `C[n+]1cccc(/C=N/Nc2nc(Cl)c(C#N)c(Cl)c2Cl)c1`?
Pf growth 96h: -21.8%; Pf growth 48h: inconclusive; NS1 function inh: -33.9%; Shiga toxin inh: -14.1; Cycloheximide cs: -0.2

Results for Cc1cccnc1NC(=O)c1ccc(Cl)c(S(=O)(=O)N2CCCCCC2)c1 ?
Pf growth 96h: inconclusive; Pf growth 48h: inconclusive; NS1 function inh: -29.1%; Shiga toxin inh: -2.0; Cycloheximide cs: 3.5

Results for CC(C)(C)NC[C@H](O)COc1cccc2c1CCC(=O)N2 ?
Pf growth 96h: -4.9%[12.8 µM]; Pf growth 48h: 1.8%[12.8 µM]

How did CCc1cc(=O)[nH]c(SCc2cccnc2)n1 do in these assays?
Pf growth 96h: 4.6%; Pf growth 48h: 23.4%; NS1 function inh: -1.9%; Shiga toxin inh: -3.5; Cycloheximide cs: 1.9

How did O=C(Nc1cccc(Cl)c1)Nc1cccc(C(=O)O)c1 do in these assays?
Pf growth 96h: 307.5%; Pf growth 48h: 289.4%; NS1 function inh: 2.4%; Shiga toxin inh: 76.0*; Cycloheximide cs: 34.9*

How did COc1cccc(NC(=S)N(CCCN2CCOCC2)Cc2cn(C)c3ccccc23)c1 do in these assays?
Pf growth 96h: inconclusive; Pf growth 48h: -21.5%; NS1 function inh: -0.6%; Shiga toxin inh: -8.3; Cycloheximide cs: 0.1

What do the screens show for `CCc1ccc(NC(=O)CSc2nc3ccccc3nc2N2CCCCC2)cc1`?
Pf growth 96h: inconclusive; Pf growth 48h: inconclusive; NS1 function inh: inconclusive; Shiga toxin inh: 14.5; Cycloheximide cs: 22.0*

How did CCn1c(C)nc2cc(C(=O)NNC(=S)Nc3ccc(Cl)cc3Cl)ccc21 do in these assays?
Pf growth 96h: inconclusive; Pf growth 48h: -0.3%; NS1 function inh: 7.0%; Shiga toxin inh: 10.9; Cycloheximide cs: 16.4*

Results for CC1=C(C(=O)OCc2ccc3c(c2)OCO3)C(c2ccccc2OCc2ccccc2)NC(=O)N1 (stereo unspecified) ?
Pf growth 48h: 10.4µM*; NS1 function inh: 28.5%; Shiga toxin inh: -27.0; Cycloheximide cs: 0.8

Results for Cc1ccc2oc(=O)c3cc(C(=O)NCc4ccco4)sc3c2c1 ?
Pf growth 96h: 9.28µM*; NS1 function inh: inconclusive; Shiga toxin inh: -8.6; Cycloheximide cs: -1.2

How did Cn1c(=O)cc(N)n(Cc2ccccc2)c1=O do in these assays?
Pf growth 96h: -1.3%; Pf growth 48h: 12.1%; NS1 function inh: 19.6%; Shiga toxin inh: -18.7; Cycloheximide cs: -3.2
